# Assay outcomes: PubChem, several laboratories
# FBA Mtb inh: Mtb FBA enzyme inhibitors, primary screen, biochemical, fluorescence, strain H37Rv; purified M. tuberculosis FBA, fluorescence read-out; inhibition, % at 1 µM; 2.3% of 360,000 active;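 further: 0% = vehicle and 100% = reference inhibitor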
# GDH-TPI counter-1: GDH-TPI coupling enzyme inhibitors, primary screen, artefact control for M. tuberculosis FBA inhibitor project, biochemical, absorbance, full deck | GDH-TPI coupled enzyme counterscreen, NADH absorbance | inhibition, % at 4.8 µM | 1.2% of 360,000 active; in the data active means inhibition above about 30%;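 further: 0% = DMSO wells and 100% = wells lacking the enzyme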
# UGM FP inh: M. tuberculosis UGM enzyme inhibitors, primary screen, biochemical, fluorescence polarization, single point; UDP-galactopyranose mutase (Mycobacterium tuberculosis (strain ATCC 25618 / H37Rv)), …; purified UGM, fluorescence polarization probe displacement; inhibition, % at 10 µM; 0.06% of 320,000 active; in the data active means inhibition above about 10%, passing the limit was not always enough
# Target sequence (P9WIQ1 whole entry, looked up): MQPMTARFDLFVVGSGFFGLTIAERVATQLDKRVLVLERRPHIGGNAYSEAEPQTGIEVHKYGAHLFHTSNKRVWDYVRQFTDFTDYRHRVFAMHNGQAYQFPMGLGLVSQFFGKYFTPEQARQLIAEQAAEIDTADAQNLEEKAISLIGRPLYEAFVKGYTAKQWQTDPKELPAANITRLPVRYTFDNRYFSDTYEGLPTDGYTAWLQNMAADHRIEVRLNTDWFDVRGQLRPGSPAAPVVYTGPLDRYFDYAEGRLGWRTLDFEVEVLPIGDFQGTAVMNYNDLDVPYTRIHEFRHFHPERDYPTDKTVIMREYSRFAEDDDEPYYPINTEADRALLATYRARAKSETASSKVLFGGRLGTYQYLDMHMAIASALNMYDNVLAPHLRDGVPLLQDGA
# Rv3671c protease: Rv3671c serine protease inhibitors, primary screen, biochemical, fluorescence polarization, M. tuberculosis H37Rv; P9WHR9; inhibition, % at 5.96 µM; 0.048% of 320,000 active; AID 2606, 2010; in the data active means inhibition above about 38%;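 further: extracellular domain of Rv3671c used as enzyme; 0% = enzyme with DMSO and 100% = no enzyme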
# Mtb bLac sens: beta-lactam sensitization of Mtb H37Rv, H37Rv | M. tuberculosis H37Rv growth with meropenem, percent inhibition | 0.27% of 330,000 active | inhibition, % at 25 µM; call rule not given here;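 further: growth measured after seven days incubation then overnight dye step; 0% = bacteria only wells and 100% = bacteria with antibiotic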
# RecA intein inh: Mtb RecA intein splicing inhibitors, primary screen, biochemical, fluorescence, HTS. Protein RecA (Mycobacterium tuberculosis (strain ATCC 25618 / H37Rv)), P9WHJ3. cell-free RecA intein splicing. inhibition, % (concentration not given with the values). 0.75% of 290,000 active. AID 2221, 2009; in the data active means inhibition above about 30%;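 further: 0% = vehicle wells and 100% = reference inhibitor control wells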
# Mtb FBA confirm: M. tuberculosis aldolase blockers, biochemical, fluorescence, strain H37Rv, confirmation | shares compounds with FBA Mtb inh | purified M. tuberculosis FBA, fluorescence read-out | inhibition, % at 1 µM | 78% of 5,600 active;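 further: 0% = vehicle wells and 100% = reference inhibitor wells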
# GDH-TPI counter-2: GDH-TPI coupling enzyme inhibitors, artefact control for M. tuberculosis FBA inhibitor project, biochemical, fluorescence, high throughput | shares compounds with FBA Mtb inh | GDH-TPI coupled enzyme counterscreen | inhibition, % at 1 µM | 81% of 5,600 active; in the data active means inhibition above about 10%
# The depositor's hits bear a star; ? = inconclusive; . = not tested or not shown; + = active, no number. This is a sample that favours compounds with a hit; in the whole collection about 4% have one here. Unless noted, no stated cut-off is given here; in the data, active means inhibition above about 27%; inactive means the rest.
SMILES,FBA Mtb inh,GDH-TPI counter-1,UGM FP inh,Rv3671c protease,Mtb bLac sens,RecA intein inh,Mtb FBA confirm,GDH-TPI counter-2
NS(=O)(=O)c1ccc(CCNC(=O)c2coc3ccccc3c2=O)cc1,28*,0,2,4,-3,-7,155*,99*
CC(C)N1CCN(Cc2cc(F)ccc2-n2cccn2)CC1CCO (stereo not given),37*,-4,1,-5,3,-7,106*,82*
CCc1cc(=O)n2c([nH]c3ccccc32)c1C#N,66*,1,1,-26,2,-4,60*,50*
Cc1ccc(NC(=O)C2(C)CCN2Cc2ccccc2OC(F)F)cc1 (stereo not given),0,8,.,.,.,.,.,.
Nc1c(C(=O)NCC2CCCO2)c2nc3ccccc3nc2n1/N=C/c1ccncc1 (stereo not given),1,1,.,.,.,.,.,.
COc1ccc(NC(=O)N2C[C@H]3CON(C)[C@H]3C[C@H]2c2ccc(N3CCCCC3)cc2)cc1,3,.,.,.,.,.,.,.
COc1ccc(OCC(=O)N/N=C2\CCCCc3ccccc32)cc1,3,2,1,6,-5,4,.,.
COCc1cc(C)nc2sc(C(=O)OC(C)C)c(N)c12,41*,19,2,4,0,-8,+,175*
CCCC(=O)OCC1CN(Cc2ccco2)S(=O)(=O)c2c(F)cccc2O1 (stereo not given),-2,2,.,.,.,.,.,.
O=[N+]([O-])c1ccc(NN=Cc2ccccc2O)nc1,-18,24,.,.,.,.,.,.
COCC(C)OC(=O)c1c(N)n(CC(C)C)c2nc3ccccc3nc12 (stereo not given),99*,9,-4,0,-11,-201,4,3
N#Cc1c(C(F)(F)F)cc(-c2cccs2)nc1SC(C(=O)O)c1ccccc1 (stereo not given),10,10,-1,-3,-1,-2,.,.
CCOC(=O)C1=C(CSc2nc(-c3ccccc3)ccc2C#N)OC(N)=C(C#N)C1c1ccc(OC)cc1 (stereo not given),74*,15,1,-55,-4,-14,112*,93*
O=C1C(Cl)=C(Nc2ccccc2)C(=O)c2ccccc21,-4,14,1,-5,1,2,.,.
O=C(CC[C@H]1O[C@@H](n2cnc3c(NC(=O)c4ccccc4)ncnc32)[C@H](O)[C@@H]1O)NCc1ccco1,-4,.,.,.,.,.,.,.
O=[N+]([O-])c1cccc(N/N=C/c2cc([N+](=O)[O-])ccc2O)c1,-4,23,1,9,-4,3,.,.
CC1=CC(c2ccc(Cl)cc2)n2nc(NC(=O)c3ccccc3)nc2N1 (stereo not given),15,10,3,-3,-2,1,.,.
Cc1cccn2c(NCc3ccc4c(c3)OCO4)c(-c3ccc(O)cc3)nc12,53*,3,-2,1,4,-2,182*,112*
CC1(C(=O)NS(=O)(=O)c2ccc(F)cc2F)CCN1C(=O)Cc1ccc(Cl)cc1Cl (stereo not given),-1,9,.,.,.,.,.,.
O=C(OCC(=O)N1CCN(C(=O)c2ccco2)CC1)c1cccc(F)c1,5,9,.,-2,3,.,.,.
CCOC(=O)Cn1c2ccccc2n2nc(CCC(=O)O)c(=O)nc12,58*,2,-1,-6,1,4,-2,-3
COc1ccc(-c2noc3c2-c2nc(-c4ccc(Cl)cc4)sc2CC3)cc1,0,0,1,-5,-5,0,.,.
O=C(Nc1ccccc1)OCC1COC(c2ccccc2)(c2ccccc2)O1 (stereo not given),-2,1,.,.,.,.,.,.
CCC1(c2ccc(F)cc2)NC(=O)N(CC(=O)Nc2cccnc2Cl)C1=O (stereo not given),-1,6,-1,-7,-16,-3,.,.
CCCCN(CC)CCCNC(=O)c1cc2c(=O)[nH]c3ccccc3c2s1,72*,26,3,-4,-4,-2,170*,153*
SMILES,FBA Mtb inh,GDH-TPI counter-1,UGM FP inh,Rv3671c protease,Mtb bLac sens,RecA intein inh,Mtb FBA confirm,GDH-TPI counter-2
C/C(=N/Nc1ncc(Br)cn1)c1ccc(Br)cc1,0,7,1,-1,1,-1,.,.
COC(=O)C1=CN(Cc2ccc(OC)cc2)C=C(C(=O)OC)C1c1ccsc1,98*,2,1,-6,-5,-99,131*,86*
c1ccc2cc3[nH]c(CN4CCOCC4)nc3cc2c1,103*,7,-5,0,-2,1,8,-6
Cc1nn(Cc2ccccc2Cl)c2sc(C(=O)Nc3ccccc3N3CCOCC3)cc12,97*,15,-3,-12,-1,2,72*,64*
CC(=O)Nc1nn(C)c2nc(C)cc(C)c12,39*,-13,2,6,-4,.,59*,50*
COc1cccc(CCc2nnc(CCC(=O)NCCC3CCCCO3)o2)c1 (stereo not given),-1,-1,-1,1,4,0,.,.
CCC(CC)NC(=O)CSc1ccc(S(=O)(=O)N2CCCCC2)cn1,4,4,.,.,.,.,.,.
CC(C)NC(=S)N/N=C/c1ccc(N2CCOCC2)cc1,38*,40*,0,-2,0,-3,120*,89*
c1ccc(N2CC3COc4ccccc4C3=N2)cc1 (stereo not given),58*,17,.,.,.,.,73*,71*
N#Cc1nc(-c2ccc(OCc3ccccc3)cc2)oc1NCCCn1ccnc1,7,0,-1,6,94,-1,.,.
O=C(CSc1nnc(CNC(=O)c2c(F)cccc2Cl)o1)NCc1ccc(F)cc1,4,8,-1,-9,2,1,.,.
CCC(C)NC(=O)CCC(=O)Nc1ccc2nc(N3CCOCC3)cc(C)c2c1 (stereo not given),77*,22,-5,0,-3,-2,3,-3
O=C(COC(=O)c1ccccc1NCCO)NCCc1ccccc1,77*,3,?,5,-2,-5,47*,38*
Cc1cc2nc(-c3ccc(SCc4ccc(C(=O)O)cc4)nc3)[nH]c2cc1C,58*,27,1,-19,-2,-4,-2,-5
O=C(O)Cc1ccc(N2N=C(c3ccccc3)CC2=O)cc1,15,.,.,.,.,.,.,.
